Results: PubChem BioAssay (NCI)
The panel holds about 83,000 compounds, 20% with a hit somewhere; the sample as a whole holds those more often.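 The endpoint reported here, percent growth, reads 100 for growth as untreated, 0 for no net growth and -100 for all cells dead.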 Unmarked numbers belong to inactive results. Active and inactive are the calls of the source.

system: NCI-H522 lung; test: NCI-60 one-dose screen, 48 h (100 = growth as untreated, 0 = no growth, -100 = all killed); conditions: 10 µM unless noted
Method: Growth inhibition of the NCI-H522 human Non-Small Cell Lung tumor cell line is measured as a screen for anti-cancer activity. Cells are grown in 96 well plates and exposed to the test compound for 48 hours. Compounds are tested at a single concentration, which is 10^-5 M for most compounds. The reported endpoint is percent growth (GI% or GIPRCNT), where numbers from 0 - 100% represent growth inhibition, and numbers from -100% - 0 represent cell death. For example, a value of 40 represents 60% growth inhibition. A value of 0 means no net growth occurred over the course of the experiment. A value of -40 indicates 40% of cells at the beginning of the experiment died by the end of the experiment. A value of -100 means all cells are dead at the end of the experiment.
NCI-60 Human Tumor Cell Lines Screen was performed using the standard one-dose NCI protocol, which is described in more detail at https://dtp.cancer.gov/discovery_development/nci-60/default.htm.
Compounds with GIPRCNT values below 10 were considered active. Activity score was based on GIPRCNT using the following formula: […]
Score is 0 for GIPRCNT values of 100 or above, 50 for GIPRCNT values of 0, and 100 for GIPRCNT values of -100.

SMILES	growth
Cc1nc(-c2cc3ccccc3oc2=O)ccc1C(=O)/C=C/c1ccc(N2CCOCC2)cc1	61.4%
COc1ccc(-c2nc3ccc(-c4nnc(SCC(=O)Nc5ccc(C(C)=O)cc5)o4)cc3[nH]2)cc1	103%
NS(=O)(=O)c1ccc(Nc2nc(Nc3ccccc3)nc(-n3nc(-c4ccccc4)cc3-c3ccccc3)n2)cc1	58.5%
O=C(N/N=C/c1ccc(Cl)s1)c1[nH]c2ccc(Br)cc2c1-c1ccccc1	-35.1% (active)
Cc1ccc(-c2nc(C(Cl)Cl)nc3cc(-c4ccccc4)nn23)cc1	1.72% (active)
O=C(CCCN1C(=O)/C(=C/c2ccccc2F)SC1=S)N1CCOCC1	48.8%
COc1cccc(COc2ccc(/C=C3/C(=O)Nc4cc(Cl)ccc43)cc2)c1	84%
Cc1cccc2sc(/N=C(\N)C(Br)Br)nc12	-76% (active)
C/C(=N/NC(N)=S)c1ccc(Nc2nc(SCC(C)C)nc(-c3ccc(F)cc3)c2C#N)cc1	34.1%
c1ccc2c(NCCCn3ccnc3)c3oc4ccccc4c3nc2c1	-23.1% (active)
CCC/C=C/C=C/C(=O)N[C@@H](Cc1cc(F)cc(F)c1)C(=O)N[C@@H]1C(=O)N2CCC[C@H]2C(=O)N2CCCC[C@H]2C(=O)N[C@@H](C)C(=O)N2C[C@H](C)C[C@H]2C(=O)O[C@H]1C	17.9%
N=C1CC(=O)NN1C(=O)CSc1nc2sc3c(c2c(=O)n1-c1ccc(Cl)cc1)CCCC3	102%
CCN(CC)c1ccc(C=O)c(OCc2cn(CC(=O)Nc3ccc(Cl)cc3)nn2)c1	80.9%
Clc1ccc2c(NCCCn3ccnc3)c3oc4ccc(Cl)cc4c3nc2c1	82.9%
Cn1ccnc1C(=O)/C=C/c1ccc(NC(=O)Nc2ccccc2)cc1	11.9%
c1ccc2c(NCCCN3CCOCC3)c3oc4ccccc4c3nc2c1	-52.8% (active)
COC(=O)C(Cc1ccccc1)NS(=O)(=O)/N=C1\NC(=O)NC1=C(Cl)Cl (stereo not given)	96.2%
CCOC(=O)c1c(Nc2ccccc2)nn2c(N)c(C#N)c(-c3ccc(F)cc3)nc12	90.5%
CCOC(=O)c1csc(NC(=O)CSc2nc3sc4c(c3c(=O)n2-c2ccc(Cl)cc2)CCCC4)n1	93.3%
CCCC(=O)NC(c1cccnc1)c1cc(C)c2cccnc2c1O (stereo not given)	22.2%

SMILES	growth
CSc1ccc2c(c1)N(C(=O)/C(C#N)=C/c1c[nH]c3ccccc13)c1ccccc1S2	5.48% (active)
CN1CCc2c(sc3ncnc(N/N=C/c4ccc(Cl)c(Cl)c4)c23)C1	89.9%
O=C1Nc2ccccc2Oc2ccc(S(=O)(=O)CC3CO3)cc21 (stereo not given)	32.8%
COc1cc(/C=C/C(=O)c2cc(OC)c(OC)c(OC)c2)ccc1OCc1ccccc1	49.3%
CCOc1ccc2nc(NC(=O)c3ccc(C(F)(F)F)cc3)sc2c1	94.4%
Cc1ccc2ccc3ccc(C)nc3c2n1.Cc1ccc2ccc3ccc(C)nc3c2n1.Oc1c(Cl)cc(Cl)c2ccc(CN3CCCCC3)nc12.[Ru]	-68.8% (active)
N#Cc1c(-c2ccc(Cl)cc2)nc2c(-c3ccccc3)c(Nc3ccccc3)nn2c1N	72.3%
Nc1cc(-c2c[nH]c3ccc(Cl)cc23)nc2cc(-c3c[nH]c4ccc(Cl)cc34)nn12	28.8%
COc1cc(-c2nc3ccc(-c4nnc(SCC(=O)Nc5ccc(C(=O)/C=C/c6ccc(Cl)cc6)cc5)o4)cc3[nH]2)cc(OC)c1OC	92.6%
CN(C)CCCOc1c2ccc(Cl)cc2nc2c1oc1ccc(Cl)cc12	21%
Cc1cc2nc3c4cc(Cl)ccc4n(CC(=S)NCCN(C)C)c3nc2cc1C	-49.4% (active)
COc1ccccc1/C=C/C=N/NC1=NC2C(S1)N(C)C(=O)N2C (stereo not given)	-24% (active)
COc1cc(/C=C/C(=O)c2cc(OC)c(OC)c(OC)c2)ccc1OCc1ccc(F)cc1	56.4%
OC1CCN(CCCOc2c3ccccc3nc3c2oc2ccc(Cl)cc23)CC1	-51.4% (active)
[Cl][Ru].c1ccc(-c2cccc(-c3ccccn3)n2)nc1.c1ccc(-c2ccnc3c2ccc2c(-c4ccccc4)ccnc23)cc1	13.3%
N#Cc1c(-c2ccc(F)cc2)nc2c(C#N)c(Nc3ccccc3)nn2c1N	97.9%
COc1cccc(-c2nn(-c3ccccc3)cc2-c2ccnc(N3CCN(C(=O)Nc4ccc(F)cc4)CC3)c2)c1	36.2%
CC(C)(O)c1cncc(-c2ccc3ncnc(N4CCc5cc(F)c(Cl)cc54)c3c2)c1	18.5%
CCN1C(=S)N(CC)C2C1N=C(SC)N2/N=C/C=C/c1ccccc1[N+](=O)[O-] (stereo not given)	93.6%
COc1cc(/C=C/C(=O)c2ccc(C)cc2)ccc1Oc1nc(NCCO)nc(N2CCOCC2)n1	76.9%
